Assay outcomes: PubChem, National Center for Advancing Translational Sciences (NCATS)
Most compounds without a hit are left out; they make up all but 19% or so of the library.
TDP1 cell CPT: qHTS for Inhibitors of human tyrosyl-DNA phosphodiesterase 1 (TDP1): qHTS in cells in presence of CPT; chicken DT40 Tdp1-/-;hTDP1 cells + 20 nM CPT, ATP luminescence, 48 h; Potency, µM (series often up to 46.2 µM), without a hit: at the highest dose activity change, negative = growth inhibition, most hits filed as inhibitors; 420,000 tested, 12% active; AID 686979, 2013; also: potency is read from the fitted curve at half-maximal effect; nearly all actives have a fitted effect of over 55% in size
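Chicken DT40 Tdp1-/- cells stably complemented with human TDP1 were seeded at 400 cells/well in medium containing 20 nM camptothecin, exposed to pin-transferred compounds, and grown at 37 °C for at least 48 hr. Viability was read as ATP luminescence.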
IL1B secr inh: qHTS for Inhibitors of Inflammasome Signaling: IL-1-beta AlphaLISA Primary Screen; THP-1 LPS/ATP IL-1B secretion, AlphaLISA, 16 h; stronger effect = lower value; activity change, % at 57.5 µM; 360,000 tested, 4.7% active; AID 743279, 2014; in the data active = activity change below about -50%; inconclusive = mostly about -30% to -49%
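THP-1 cells pretreated 1 hr with compounds (up to 57.5 uM final), then stimulated with LPS (250 ng/mL final) plus ATP (1.25 mM final); secreted IL-1B measured by AlphaLISA after 16 hr, decreased signal indicating inhibition.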
TDP1 cell noCPT: qHTS for Inhibitors of human tyrosyl-DNA phosphodiesterase 1 (TDP1): qHTS in cells in absence of CPT; DT40 Tdp1-/- hTDP1 cells, no CPT, ATP luminescence, 48 h; Potency, µM (top dose mostly 46.2 µM), inactives show at the highest dose activity change, negative = growth inhibition, actives largely listed as inhibitors; 420,000 tested, 15% active; AID 686978, 2013; also: potency is read from the fitted curve at half-maximal effect; nearly all actives have a fitted effect of over 55% in size
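DT40 Tdp1-/-;hTDP1 cells, no CPT (DMSO vehicle only), 400 cells/well; compounds pin-transferred; ≥48 hr, 37 °C; CellTiter-Glo 30 min RT dark, luminescence read.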
HT1080-NT tox: qHTS for induction of synthetic lethality in tumor cells producing 2HG: qHTS for the HT-1080-NT fibrosarcoma cell line; HT-1080-NT fibrosarcoma viability, CellTiter-Glo ATP luminescence, 48 h; Potency, µM (series often up to 46.1 µM), for the others: top-dose activity, negative = less viability, actives largely listed as cytotoxic; 360,000 tested, 1.6% active; AID 686970, 2013;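 also: NT is the 2HG producing partner of a matched IDH1 knockdown line; potency is read from the fitted curve at half-maximal effect; 0% = DMSO-treated cells and -100% = media-only wells without cells; nearly all actives have a fitted effect of over 55% in size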
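Read-out is CellTiter-Glo luminescence after 10 minutes at room temperature, following 48 hours' compound treatment of HT-1080-NT cells (750 cells/well, RPMI, 5% FBS, 37 degrees C).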
ELG1 DNA repair: qHTS screen for small molecules that inhibit ELG1-dependent DNA repair in human embryonic kidney (HEK293T) cells expressing luciferase-tagged ELG1 | HEK293T ELG1-luciferase reporter, luminescence, 16 h; DNA damage induced by 5-fluorouridine | Potency, µM (highest dose often 46.1 µM), for the others: top-dose activity change, negative = inhibition, hits mostly inhibitors | 330,000 tested, 2.3% active; also: potency is read from the fitted curve at half-maximal effect; nearly all actives have a fitted effect of over 55% in size
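DMSO vehicle served as the neutral condition. Each well held 2,000 cells given 5-fluorouridine plus compound; after 16 hr at 37 °C/5% CO2, ONE-Glo was added and luciferase measured 30 min later.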
HT1080 IDH1KD tx: qHTS for induction of synthetic lethality in tumor cells producing 2HG: qHTS for the HT-1080-IDH1KD cell line. HT-1080 IDH1 knockdown viability, ATP luminescence, 48 h. Potency, µM (top dose mostly 46.1 µM), for the others: at the highest dose activity, negative = toxicity, actives largely listed as cytotoxic. 360,000 tested, 2% active. AID 686971, 2013;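 also: potency is read from the fitted curve at half-maximal effect; 0% = DMSO wells and -100% = cell-free medium wells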
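Assay cells: HT-1080 with IDH1 knockdown, 750 per well, RPMI/5% FBS. Exposure: 48 h at 37 °C following 2 h pre-incubation. Read: CellTiter-Glo luminescence; fitted concentration-response, curve class assigned.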
Active calls of the source: *; u = inconclusive; x = no result shown. Unless noted, calls follow the shape of the dose curve; as a rule, active = well fitted curve in the direction sought with a large enough effect; inconclusive = small, poorly fitted or top-dose-only effect, or another doubt; inactive = no such curve, though single readings can be large; an effect the other way counts as inactive or inconclusive. Unless noted, % is scaled to controls: 0 for no effect and ±100 for the full control effect.

SMILES | TDP1 cell CPT | IL1B secr inh | TDP1 cell noCPT | HT1080-NT tox | ELG1 DNA repair | HT1080 IDH1KD tx
CCc1nc2ccc(C(=O)Nc3cc(-c4ccccc4)ccc3OC)cn2c1N(C)CCCc1ccccc1 | u | -7.6 | u | u | x | u
CC1=C(C(=O)OCc2ccccc2)C(c2ccc3c(c2)OCO3)NC(=O)N1CCCC(=O)O (stereo unspecified) | u | 49.2 | 0.146µM* | -1.7% | x | 0.2%
CCOc1ccc(-n2c(=O)c3c(C)c(C)sc3n(CC(=O)C(C)(C)C)c2=O)cc1 | u | x | 23.1µM* | x | x | x
C=CC[C@H](CC(=O)N[C@H](CO)Cc1ccccc1)C(=O)N[C@@H](COC(=O)[C@H](CC=C)CC(=O)OC(C)(C)C)Cc1c[nH]c2ccccc12 | 20.6µM* | -15.6 | 23.1µM* | u | u | u
COc1ccc2nc(NC(=O)CCc3cc(OC)c(OC)c(OC)c3)sc2c1 | u | -62.7* | 20.6µM* | -0.7% | 10.3µM* | -0.4%
CN(C)CCC(=O)c1ccc2c(c1)OCO2 | 3.66µM* | -23.8 | 3.66µM* | 2.7% | -11.4% | 5.8%
Cc1ccc(-c2noc(CCC(=O)Nc3ccc(F)cc3Cl)n2)cc1 | -2.4% | x | u | x | x | x
Cn1c(=O)c2c(nc(NCC(O)CO)n2CCc2ccccc2)n(C)c1=O (stereo unspecified) | -23.0% | 12.7 | u | 0.4% | -8.7% | 4.1%
CCOC(=O)C1CCCN(C2=NC(=O)/C(=C/c3ccc(O)c(OC)c3)S2)C1 (stereo unspecified) | u | 8.5 | u | 7.7% | u | 2.0%
O=C(OCC(=O)N1CCC(Cc2ccccc2)CC1)c1cncc(Br)c1 | -29.9% | 0.0 | -9.9% | 2.8% | 1.4% | -3.8%
N#Cc1ccc(-c2csc(NC3=NCCCCC3)n2)cc1 | u | -26.1 | u | -17.8% | u | -15.9%
O=C(NCCNc1nccc(C(F)(F)F)n1)c1cccs1 | -6.5% | 8.9 | -10.0% | 14.1% | -6.2% | 5.5%
Cc1cccc(N2CCN(S(=O)(=O)c3ccc4c(c3)CCCN4C(=O)C3CCC3)CC2C)c1 (stereo unspecified) | u | 49.7 | u | 16.8% | u | 4.3%
CCOc1ccc2[nH]c(C)cc(=O)c2c1 | u | 54.3 | -26.1% | 6.5% | 0.4% | -0.6%
CCC(C)[C@H]1CN=C(N)N1CCc1cccc2ccccc12 (stereo partly specified) | 1.84µM* | u | 2.06µM* | u | x | -16.3%
c1ccc(Oc2nc(-c3ccccn3)nc3ccccc23)cc1 | 2.59µM* | u | 2.06µM* | -7.6% | u | u
CC1=CC(=O)C(C(C)C)=C/C1=N/OS(=O)(=O)c1ccccc1 | 0.581µM* | -101.0* | 0.581µM* | 8.2µM* | u | 5.8µM*
O=c1cc(C(F)(F)F)[nH]c2c(C(F)(F)F)cccc12 | 18.4µM* | 4.8 | 16.4µM* | u | -10.1% | u
CCN=C1NN=C(c2cc(C)n(Cc3ccco3)c2C)CS1 | 16.4µM* | 3.9 | 18.4µM* | -5.6% | u | -10.3%
COc1ccc2cc3cc(C(=O)N4CCCCC4C)oc3nc2c1 (stereo unspecified) | 16.4µM* | u | u | -1.6% | u | -0.2%
Cc1ccc(-c2nc(NC(=O)CSc3nnc4scc(-c5ccccc5)n34)ns2)cc1 | 18.4µM* | 24.0 | 20.6µM* | -18.2% | 11.6µM* | 0.3%
CCCCn1c(-c2ccc(S(=O)(=O)N3CCOCC3)cc2)csc1=Nc1ccccc1 | 13µM* | x | 14.6µM* | x | x | x
COc1ccc(/C=C/C(=O)Nc2c(C(=O)O)[nH]c3ccccc23)cc1OC | 20.6µM* | 33.9 | u | -1.1% | -8.3% | -2.8%
CCc1c(C)sc(NC(=O)Cc2ccccc2C)c1C(=O)N1CCOCC1 | 0.6% | -14.9 | -2.0% | -3.8% | 3.2% | -7.5%
O=C(NCc1ccccc1Cl)c1ccc2c(c1)N(Cc1ccccc1)C(=O)CS2 | 23.1µM* | x | u | x | x | x
SMILES | TDP1 cell CPT | IL1B secr inh | TDP1 cell noCPT | HT1080-NT tox | ELG1 DNA repair | HT1080 IDH1KD tx
CC(C)CCNC(=O)c1ccccc1SCC(=O)NC1CCCCCCC1 | 23.1µM* | -3.7 | u | 1.8% | u | -5.4%
COc1cc2c(cc1OC)C(SC)=NC(C)(C)C2 | u | -101.5* | u | u | 20.3% | u
CCc1cccc(NC(=O)c2ccc3c(c2)N(Cc2cccc(Cl)c2)C(=O)c2ccccc2S3=O)c1 (stereo unspecified) | -23.1% | x | -4.0% | x | x | x
CC(=O)Nc1cc(-c2ccc(N3CCN(C)CC3)cc2)cn2c(-c3cccc(C(C)=O)c3)cnc12 | u | -23.2 | u | -19.4% | x | -29.1%
O=S1(=O)N=C(c2ccccc2)C=C(c2ccccc2)N1 | 7.9% | 16.7 | 15.4% | 3.4% | 21.3% | 8.7%
CN1OC[C@@H]2CN(C(=O)C(C)(C)C)[C@H](c3cccc(Br)c3)C[C@@H]21 | 4.9% | 10.7 | -6.5% | 14.6% | x | 11.6%
COCCCn1c(SCC(=O)N2CCOCC2)nc2cc(Cl)ccc2c1=O | -2.1% | -25.6 | 4.6% | 0.4% | u | 4.4%
O=C1CC(c2ccc(F)cc2)Cc2nc(N3CCN(c4ccccc4)CC3)ncc21 (stereo unspecified) | u | -1.6 | u | 8.9% | u | 8.4%
CCCCC(=O)NCCNc1nc2c(c(=O)n(C)c(=O)n2C)n1Cc1ccccc1 | u | 14.6 | u | 2.2% | -10.6% | -2.3%
COc1ccc(CCNC(=O)c2cc(S(=O)(=O)N(C)c3ccccc3)ccc2Cl)cc1 | 18.4µM* | -3.8 | 7.31µM* | -0.2% | u | -0.2%
CC(=O)NCCc1ccc(C(=O)COC(=O)c2cccs2)cc1 | 3.1% | 14.3 | -3.9% | 7.0% | x | 2.6%
CCOc1ccccc1N(C)C(=O)C1CCN(S(=O)(=O)c2cccc3nonc23)CC1 | u | -0.6 | 13µM* | 2.3% | u | 5.1%
